For 23 molecules, outcome, Potency and max activation results are on record in PubChem BioAssay (Tox21).

Unmarked numbers belong to inactive results. Records with an inconclusive call do not appear. Active and inactive are the calls of the source. Unless noted, the call rests on the fitted dose curve; in most records, active means well fitted curve in the direction sought with a large enough effect in the repeat runs; inconclusive means weak or mixed curves; inactive means no such curve, though single readings can be large; an effect the other way counts as inactive or inconclusive.

Assay [1] addresses Thyrotropin-releasing hormone receptor (Homo sapiens) (UniProt P34981). The assay can be described thus: qHTS assay to identify small molecule agonists of the thyrotropin-releasing hormone receptor (TRHR) signaling pathway (AID 1346891; calls by dose curve; further: series mostly up to about 58 µM). Summed up:
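Screening of agonists relied on calcium signalling in HEK293 cells expressing human TRHR: dye loading 2 h at 37 °C preceded compound addition and a 3-min fluorescence time course.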
In general terms: Quantitative high-throughput screening tests each substance at several concentrations.

The nature of assay [2]: Caspase-3/7 induction in HepG2 cells by small molecules, qHTS assay (AID 1346978). Further: nearly all actives have a fitted effect of over 15% in size. The essentials:
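Wild-type HepG2 cells (2,000/well) were settled 5 h at 37 C, 5% CO2, then exposed to compounds in DMSO for 17 h. Caspase-3/7 activity was read by luminescence 30 min after adding Caspase-Glo 3/7 reagent at room temperature.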

Assay [3] can be described thus: Caspase-3/7 induction in CHO-K1 cells by small molecules, qHTS cell viability counter screen (AID 1346979). Further: nearly all actives have a fitted effect of over 35% in size. Summed up:
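CellTiter-Fluor viability check, qHTS format: wild-type CHO-K1, 16hr compound treatment, 1hr reagent incubation, fluorescence read.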

Assay [4] is described as follows: Caspase-3/7 induction in CHO-K1 cells by small molecules, qHTS assay (AID 1346980). Further: nearly all actives have a fitted effect of over 15% in size. The essentials: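 Wild-type cells were seeded at 1,500 per well and settled 5 hr at 37 C, 5% CO2, then exposed to DMSO-dissolved compounds for 17 hr. Caspase-Glo 3/7 reagent was added, and luminescence was read after 30min at room temperature.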
A short description of assay [5]: Caspase-3/7 induction in HepG2 cells by small molecules, qHTS cell viability counter screen (AID 1346981). Further: series mostly up to about 92 µM; nearly all actives have a fitted effect of over 30% in size. The essentials:
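The parent HepG2 line is plated at 2,000 cells per well and rested 5 hr before compound pinning from DMSO stocks. Following a 16-hr treatment at 37 C, a fluorogenic live-cell substrate (CellTiter-Fluor) reports viability after 1 hr.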

For assay [6], the target named is Nuclear receptor subfamily 1 group I member 2 (Homo sapiens) (UniProt O75469). Nature of the assay: Human pregnane X receptor (PXR) small molecule agonists, qHTS assay (AID 1346982). Further: nearly all actives have a fitted effect of over 35% in size. Further: potency means the concentration at half of the fitted maximal effect. The essentials: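 After plating in 5% charcoal-stripped FBS and a 5 hr rest, PXR-Luc HepG2 cells received compounds in DMSO. Following 24 hr at 37 C, ONE-Glo was added and light output read.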
Nuclear receptor subfamily 1 group I member 2 (Homo sapiens), sequence (O75469 whole entry, looked up): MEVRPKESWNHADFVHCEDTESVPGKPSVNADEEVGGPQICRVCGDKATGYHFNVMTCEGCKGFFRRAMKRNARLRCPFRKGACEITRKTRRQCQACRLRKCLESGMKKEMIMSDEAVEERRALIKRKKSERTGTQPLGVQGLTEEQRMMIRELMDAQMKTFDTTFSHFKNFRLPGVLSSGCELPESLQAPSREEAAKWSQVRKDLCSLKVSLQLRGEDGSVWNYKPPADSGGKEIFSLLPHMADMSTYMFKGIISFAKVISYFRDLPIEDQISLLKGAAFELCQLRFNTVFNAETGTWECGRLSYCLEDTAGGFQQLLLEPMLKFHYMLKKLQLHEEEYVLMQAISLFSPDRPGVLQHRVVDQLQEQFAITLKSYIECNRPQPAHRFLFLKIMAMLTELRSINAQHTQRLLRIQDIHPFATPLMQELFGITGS

Assay [7] is described as follows: Human pregnane X receptor (PXR) small molecule agonists, qHTS cell viability counter screen (AID 1346977). Further: nearly all actives have a fitted effect of over 50% in size. Summed up: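 Tox21 qHTS format; PXR-Luc HepG2, 2,000/well, charcoal-stripped FBS 5%. Cpd exposure 24hr. Read: CellTiter-Fluor fluorescence, multiplexed with luciferase.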
For assay [8], the target named is Nuclear receptor subfamily 1 group I member 2 (Rattus norvegicus) (UniProt Q9R1A7). The assay can be described thus: Rat pregnane X receptor (rPXR) activation by small molecules, qHTS assay (AID 1346983). Further: nearly all actives have a fitted effect of over 20% in size. The conditions noted are these: rPXR luciferase reporter cells, One-Glo luminescence, 24 h; stronger effect = higher value. The essentials: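 Cell-based rPXR luciferase reporter assay, 2,000 cells per well, rested 5hr at 37 C before compound addition in DMSO, then 24 hr at 37 C. One-Glo reagent was added and luminescence read after 30 min at room temperature.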
Nuclear receptor subfamily 1 group I member 2 (Rattus norvegicus), sequence (Q9R1A7 whole entry, looked up): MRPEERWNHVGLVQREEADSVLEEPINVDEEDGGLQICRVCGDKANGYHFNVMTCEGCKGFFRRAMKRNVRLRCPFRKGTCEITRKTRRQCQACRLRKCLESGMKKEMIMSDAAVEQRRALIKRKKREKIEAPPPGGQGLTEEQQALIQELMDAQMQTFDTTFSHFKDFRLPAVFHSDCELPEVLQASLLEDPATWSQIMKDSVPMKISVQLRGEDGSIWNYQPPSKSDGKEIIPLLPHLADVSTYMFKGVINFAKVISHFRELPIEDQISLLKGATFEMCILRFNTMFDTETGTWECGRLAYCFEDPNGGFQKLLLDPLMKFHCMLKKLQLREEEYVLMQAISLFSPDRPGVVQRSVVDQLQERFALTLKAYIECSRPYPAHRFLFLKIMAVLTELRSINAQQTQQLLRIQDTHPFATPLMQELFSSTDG

Assay [9] has as its target Nuclear receptor subfamily 1 group I member 2 (Homo sapiens) (UniProt O75469). The assay can be described thus: CYP3A4 induction through human pregnane X receptor (PXR) by small molecules, qHTS assay (AID 1346984). Further: nearly all actives have a fitted effect of over 40% in size. Further: potency means the concentration at half of the fitted maximal effect. The essentials:
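Human PXR activation is tracked via CYP3A4 promoter-luciferase in DPX-2 (HepG2) cells. Compounds treat cells for 24hr at 37C, and luminescence is read after One-Glo.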

Assay [10] has the same target. The assay can be described thus: Human pregnane X receptor (PXR) activation by small molecules, qHTS assay (AID 1346985). Further: nearly all actives have a fitted effect of over 40% in size. Further: potency means the concentration at half of the fitted maximal effect. The essentials: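 DPX-2 cells (HepG2 co-transfected with a PXR response element and a CYP3A4-promoter luciferase construct) were seeded at 2,000 per well, rested 5 hr at 37C, then exposed to DMSO-dissolved compounds for 24 hr. Activation was read as luciferase luminescence.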
On the % scale 0 is the no-effect control and ±100 the full control effect.

Thyrotropin-releasing hormone receptor (Homo sapiens), sequence (P34981 whole entry, looked up): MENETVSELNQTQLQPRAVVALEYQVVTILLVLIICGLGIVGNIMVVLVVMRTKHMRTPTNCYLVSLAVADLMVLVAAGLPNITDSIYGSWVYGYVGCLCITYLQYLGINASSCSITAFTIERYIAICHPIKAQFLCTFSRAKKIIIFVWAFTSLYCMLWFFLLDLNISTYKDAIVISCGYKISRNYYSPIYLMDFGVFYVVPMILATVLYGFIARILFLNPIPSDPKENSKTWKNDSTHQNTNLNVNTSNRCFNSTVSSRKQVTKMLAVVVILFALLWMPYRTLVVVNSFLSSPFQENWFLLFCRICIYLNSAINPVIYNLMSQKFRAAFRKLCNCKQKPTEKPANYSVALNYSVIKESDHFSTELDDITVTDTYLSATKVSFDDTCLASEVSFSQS

With `CC(=O)N(CC(O)CO)c1c(I)c(C(=O)NCCO)c(I)c(C(=O)NCC(O)CO)c1I` (configuration not stated), the call in assay [1] and in [4] was inactive. The Potency result in assay [2], in assay [3], in [5] and in assay [6] was “inactive” in each case.
As for `CCC=O`, the Potency entry in assay [7], in assay [2], in assay [3] and in assay [5] was “inactive” in each case. In assay [4], the molecule was classed as inactive.
`CC(=O)CC(C)C`: the Potency result in assay [7], in assay [2], in assay [3] and in assay [5] was “inactive” each time. Moreover, in assay [4], the result was inactive.
As for `C=C1CC[C@H]2C[C@@H]1C2(C)C`, the molecule was classed as inactive in assay [1] and in assay [4]. For the same molecule, the Potency result in assay [2], in assay [3], in [5] and in assay [6] was “inactive” in each case.
Consider `CC(C)(C)NCCNC(C)(C)C`, for which the Potency entry in [7], in [2], in assay [3], in [5] and in [6] was “inactive” in each case. Besides, in [4], the result was inactive.
Consider `CC(=O)OCC(=O)[C@@]1(O)CCC2C3CCC4=CC(=O)CC[C@]4(C)C3[C@@H](O)C[C@@]21C` (some centres not stated), for which the Potency entry in assay [7], in assay [2], in assay [3], in assay [5] and in assay [6] was “inactive” each time. In assay [4], the molecule was classed as inactive.
`CC(C)OC(=O)c1ccccc1`: the Potency entry in assay [7], in assay [2], in assay [3], in assay [5] and in assay [6] was “inactive” throughout. Moreover, the molecule was classed as inactive in assay [4].
For `CCSC(=O)N(CC(C)C)CC(C)C`, the Potency result in assay [7], in [2], in assay [3], in assay [5] and in assay [6] was “inactive” each time. Besides, in [4], the molecule was classed as inactive.
Take `CO/N=C(/C(=O)N[C@@H]1C(=O)N2C(C(=O)OCOC(=O)C(C)(C)C)=C(C)CS[C@H]12)c1csc(N)n1`: the Potency entry in assay [7], in [2], in assay [3], in [5] and in [6] was “inactive” throughout. In assay [4], the outcome was inactive.
Take `ClC(Cl)(Br)Br`: the Potency entry in [7], in assay [2], in assay [3], in assay [5] and in [6] was “inactive” each time. In [4], the result was inactive.
For `OCCOc1ccc(OCCO)cc1`, the Potency result in assay [7], in assay [2], in assay [3], in assay [5] and in assay [6] was “inactive” each time. In assay [4], the outcome was inactive.
On to `O=C(CCCN1CCN(c2ccccn2)CC1)c1ccc(F)cc1`, for which the result in assay [1] and in assay [4] was inactive. The Potency result in [2], in [3] and in assay [5] was “inactive” in each case. The Potency was 6.68 µM (active) in assay [6], 12.6 µM (active) in [9] and 10 µM (active) in [10]. The max activation in [8] was 0.0374%.
In the case of `COC(=O)[C@@H](N)Cc1ccc(O)c(O)c1`, the outcome in assay [1] and in assay [4] was inactive. The Potency result in assay [2], in assay [3], in assay [5], in assay [6], in [9] and in assay [10] was “inactive” in each case. The max activation in [8] was -6.8%.
Regarding `C1CN(CCOCCN2CCOCC2)CCO1`, the Potency entry in assay [7], in assay [2], in assay [3] and in [5] was “inactive” throughout. Besides, the molecule was classed as inactive in assay [4].
As for `C1OCOCO1`, the Potency entry in [7], in [2], in assay [3] and in assay [5] was “inactive” throughout. Besides, in assay [4], the molecule was classed as inactive.
Regarding `NS(=O)(=O)c1cc(C(=O)NN2C[C@H]3[C@H]4CCC(C4)[C@H]3C2)ccc1Cl`, the call in assay [1] and in assay [4] was inactive. For the same molecule, the Potency result in [2] and in assay [5] was “inactive” each time.
`CC1(C)C(O)C(C)(C)C1O` (configuration not stated): the Potency entry in assay [7], in assay [2], in assay [3], in assay [5] and in [6] was “inactive” each time. Besides, the result in assay [4] was inactive.
With `CCCC(=O)O[C@]1(C(=O)CO)CC[C@H]2[C@@H]3CCC4=CC(=O)CC[C@]4(C)[C@H]3[C@@H](O)C[C@@]21C`, the outcome in [1] and in [4] was inactive. For the same molecule, the Potency entry in assay [2], in assay [3], in assay [5], in assay [9] and in assay [10] was “inactive” each time. Further, the max activation in assay [8] is 8.95%.
Take `Nc1nc2c(ncn2COC(CO)CO)c(=O)[nH]1`: the result in [1] and in [4] was inactive. The Potency result in assay [2], in [3], in assay [5], in assay [6], in assay [9] and in assay [10] was “inactive” each time. The max activation in [8] was 0.872%.
Consider `N=C(N)c1ccc(OCCCOc2ccc(C(=N)N)cc2)cc1`, for which the Potency entry in assay [7], in assay [2], in [3], in assay [5] and in [6] was “inactive” in each case. The molecule was classed as inactive in assay [4].
For the molecule `NS(=O)(=O)c1ccc(C(=O)O)cc1`, the Potency result in assay [7], in assay [2], in assay [3] and in [5] was “inactive” each time. The call in assay [4] was inactive.
For the molecule `CN(C)CCCNCCCN(C)C`, the molecule was classed as inactive in [1] and in assay [4]. Also, the Potency entry in [2], in assay [3], in [5] and in [6] was “inactive” each time.
`CC/C=C\CCOC(C)=O`: the Potency entry in assay [7], in assay [2], in assay [3], in [5] and in assay [6] was “inactive” each time. Further, in assay [4], the result was inactive.
